{"source": "PubChem BioAssay AID2061317", "about": "(National Center for Advancing Translational Sciences (NCATS), 2025)", "note": "Results filed as inconclusive are left out. Active and inactive are the calls of the source. Calls come from the whole dose curve; as a rule, active = well fitted inhibition curve with a large enough effect; inconclusive = small, poorly fitted or top-dose-only effect; inactive = flat fitted curve, though single readings scatter."}
{"assay": "Identification of antibody-drug conjugate (ADC) payloads which are substrates of ATP-binding cassette drug efflux transporters: ABCB1-HEK293-MDR-19 cell line with tariquidar", "conditions": "HEK293 ABCB1 (MDR-19) + tariquidar, CellTiter-Glo viability, 48 h", "description": "Antibody-drug conjugates (ADCs) feature an antibody recognizing a specific protein joined to a potent toxic payload. Numerous antibody-drug conjugates have received FDA approval; however, clinical resistance arises. Resistance mechanisms include decreased expression or mutation of the antibody target, impaired payload release, or increased expression of ATP-binding cassette (ABC) efflux transporters associated with multidrug resistance. We therefore sought to characterize the interaction of ABC multidrug transporters with ADC payloads. We performed a high-throughput screen with 27 common ADC payloads using cells lines expressing ABC transporters P-glycoprotein (P-gp, encoded by ABCB1) or ABCG2 (encoded by ABCG2). Confirmatory assays were also performed using cells transfected to express P-gp, ABCG2, or MRP1 (encoded by ABCC1). Several commonly used ADC payloads were substrates of P-gp, including calicheamicin gamma1, monomethyl auristatin E, DM1, and DM4. All the pyrrolobenzodiazepines tested - SJG136, SGD-1882, SG2057, and SG3199 - were substrates of P-gp, ABCG2, and MRP1. […] These findings highlight the risk of transporter-mediated resistance with certain ADC payloads and underscore the importance of selecting payloads that evade ABC transporter recognition in future ADC development.\nHEK-293 cells were transfected with empty vector (pcDNA) or vector containing the human ABCB1 (MDR-19), ABCG2 (R-5), or ABCC1 gene (MRP1) and were maintained in EMEM with 2 mg/mL G418 added to maintain transporter expression. The HeLa derivative KB-3-1 and the P-gp overexpressing KB-8-5-11 subline were maintained in DMEM; KB-8-5-11 additionally received 100 ng/mL colchicine. H460 parental cells were obtained from the Division of Cancer Treatment and Diagnosis Tumor Repository, National Cancer Institute at Frederick, MD and were cultured in RPMI. The ABCG2 expressing subline H460 MX20 was generated by selecting H460 cells in 20 nM mitoxantrone. Media in all cases was supplemented with 10% FBS and 1% penicillin-streptomycin. We explored 27 common ADC payloads, in two orthogonal, paired cell line sets-a drug selected and transfected set for each transporter--to identify substrates of the ABC transporters P-gp and ABCG2. Compounds were sourced from Levena Biopharma (San Diego, CA), Selleck Chem (Houston, TX), ChemieTek (Indianapolis, IN), or Microsource Discovery Systems (Gaylordsville, CT). Screening was performed as previously described. Briefly, cells were plated at a density of 500 cells/well in 1536 well plates with compounds added using a 1536-head pin tool (Kalypsys, San Diego CA). Cells were incubated with cytotoxic drugs and processed with CellTiter Glo reagent (Promega, Madison, WI) to determine viability after 48 hours. P-gp substrates were identified by comparing compound activity between paired sets of low-expressing (sensitive) and over-expressing (resistant) cell lines."}
{"smiles": "CC[C@H](C)[C@H](NC(=O)[C@H]1CCCCN1C)C(=O)N(C)[C@H](C[C@@H](OC(C)=O)c1nc(C(=O)N[C@@H](Cc2ccccc2)C[C@H](C)C(=O)O)cs1)C(C)C", "Potency": "3.3 nM (active)"}
{"smiles": "COc1cc2cc(C(=O)N3C[C@@H](CCl)c4c3cc(O)c3ccccc43)[nH]c2c(OC)c1OC", "Potency": "1.7 nM (active)"}
{"smiles": "COc1cc2cc(c1Cl)N(C)C(=O)C[C@H](OC(=O)C(C)C)[C@]1(C)O[C@H]1[C@H](C)[C@@H]1C[C@@](O)(NC(=O)O1)[C@H](OC)C=CC=C(C)C2", "Potency": "0.3 nM (active)"}
{"smiles": "COc1cc2cc(c1Cl)N(C)C(=O)C[C@H](OC(=O)[C@H](C)N(C)C(=O)CCC(C)(C)S)[C@]1(C)OC1[C@H](C)C1C[C@@](O)(NC(=O)O1)[C@H](OC)/C=C/C=C(\\C)C2", "note": "(some centres not stated)", "Potency": "1.2 nM (active)"}
{"smiles": "CC[C@@]1(O)C(=O)OCc2c1cc1n(c2=O)Cc2cc3ccccc3nc2-1", "Potency": "13.3 nM (active)"}
{"smiles": "COc1cccc2c1C(=O)c1c(O)c3c(c(O)c1C2=O)C[C@@](O)(C(=O)CO)CC3OC1CC(N2CCOC(OC)C2)C(O)C(C)O1", "note": "(some centres not stated)", "Potency": "1.3 nM (active)"}
{"smiles": "CC[C@H](C)[C@@H]([C@@H](CC(=O)N1CCC[C@H]1[C@H](OC)[C@@H](C)C(=O)N[C@H](C)[C@@H](O)c1ccccc1)OC)N(C)C(=O)[C@@H](NC(=O)[C@H](C(C)C)N(C)C)C(C)C", "Potency": "1.3 nM (active)"}
